Each structure is given as a SMILES string. Out of some 39,000 compounds screened, about 3,300 (8.5%) were called active. For the sample, actives were picked, then their nearest neighbours and some compounds at random.

The assay concerns HepG2. Description: cytotoxicity call (relative viability < 0.9). The note with it: 10 µM.
As for `C/C=C/c1ccc2c(c1)O[C@H](CN(C)S(=O)(=O)c1ccc(F)cc1)[C@H](C)CN([C@H](C)CO)S2(=O)=O`, the cytotoxicity call is “inactive”.

Consider `CCC(=O)N(C)C[C@H]1Oc2ncc(C#C[C@H](C)O)cc2C(=O)N([C@H](C)CO)C[C@H]1C`, for which the cytotoxicity call is “inactive”.

Regarding `C[C@H](CO)N1C[C@H](C)[C@@H](CN(C)CC2CCOCC2)Oc2cc(-c3cccnc3)ccc2S1(=O)=O`, the cytotoxicity call is “inactive”.

Regarding `O=C(C[C@@H]1C[C@H]2c3cc(NC(=O)Nc4ccc(C(F)(F)F)cc4)ccc3O[C@H]2[C@@H](CO)O1)NCCc1ccccc1`, the cytotoxicity call is “inactive”.

With `C[C@@H]1CCCCO[C@@H](CN(C)C(=O)C2CCCCC2)[C@H](C)CN([C@H](C)CO)C(=O)c2cc(NC(=O)c3ccccc3)ccc2O1`, the cytotoxicity call is “inactive”.

Turning to `COc1cccc(-c2ccc3c(c2)O[C@H](CN(C)Cc2cncnc2)[C@H](C)CN([C@@H](C)CO)S3(=O)=O)c1`, the cytotoxicity call was “inactive”.

`C[C@H](CO)N1C[C@H](C)[C@@H](CN(C)S(C)(=O)=O)Oc2ccc(NS(=O)(=O)c3ccc(F)cc3)cc2C1=O`: the cytotoxicity call was “inactive”.

`CSCC[C@H](NC(=O)[C@H](Cc1ccc(OS(=O)(=O)O)cc1)NC(=O)[C@@H](N)CC(=O)O)C(=O)NCC(=O)N[C@@H](Cc1c[nH]c2ccccc12)C(=O)N[C@@H](CCSC)C(=O)N[C@@H](CC(=O)O)C(=O)N[C@@H](Cc1ccccc1)C(N)=O`: the cytotoxicity call was “active”.

Turning to `O=S(=O)(NCC[C@H]1CC[C@H](NS(=O)(=O)c2ccccc2Cl)[C@@H](CO)O1)c1ccc(F)cc1`, the cytotoxicity call is “active”.

As for `C[C@H](CO)N1C[C@H](C)[C@@H](CN(C)CC2CCCCC2)Oc2ccc(NC(=O)CCN3CCOCC3)cc2CC1=O`, the cytotoxicity call was “inactive”.

For the molecule `CO[C@@H]1CN(C)C(=O)c2cc(NC(=O)NC(C)C)ccc2OC[C@@H](C)N(Cc2ccc(-c3ccccn3)cc2)C[C@@H]1C`, the cytotoxicity call was “inactive”.

Take `C[C@@H]1CN([C@H](C)CO)C(=O)Cc2cc(NC(=O)Nc3ccc(C(F)(F)F)cc3)ccc2O[C@H]1CN(C)Cc1ccc(Oc2ccccc2)cc1`: the cytotoxicity call was “inactive”.

For `C[C@H](CO)N1C[C@H](C)[C@@H](CN(C)Cc2ccc(Oc3ccccc3)cc2)Oc2ccc(NC(=O)NC3CCCCC3)cc2C1=O`, the cytotoxicity call was “active”.

Turning to `C[C@@H]1CCCCO[C@@H](CN(C)S(=O)(=O)c2cccs2)[C@@H](C)CN([C@@H](C)CO)C(=O)c2cc(NC(=O)C3CCCCC3)ccc2O1`, the cytotoxicity call is “inactive”.

As for `Cc1noc(C)c1S(=O)(=O)N(C)C[C@@H]1OCCCC[C@@H](C)Oc2ccc(NC(=O)Nc3ccc(C(F)(F)F)cc3)cc2C(=O)N([C@H](C)CO)C[C@@H]1C`, the cytotoxicity call was “inactive”.

On to `C[C@H](CO)N1C[C@H](C)[C@@H](CN(C)C(=O)C2CCCCC2)Oc2cc(Br)ccc2S1(=O)=O`, for which the cytotoxicity call is “inactive”.

As to `Cc1cccc(=O)n1CCCCN`, the cytotoxicity call is “inactive”.

Consider `Nc1ncccc1F`, for which the cytotoxicity call is “inactive”.

For the molecule `Cc1noc(C)c1S(=O)(=O)Nc1cccc2c1O[C@@H](CN(C)S(=O)(=O)c1ccccc1)[C@@H](C)CN([C@@H](C)CO)C2=O`, the cytotoxicity call is “inactive”.

Regarding `C[C@H]1CN([C@@H](C)CO)C(=O)Cc2cc(NC(=O)C3CCCCC3)ccc2O[C@H]1CN(C)Cc1ccc(C(=O)Nc2ccccc2N)cc1`, the cytotoxicity call was “inactive”.

As for `O=C(NO)c1ccc(-c2cn(CC(=O)N3CCOCC3)nn2)s1`, the cytotoxicity call was “inactive”.

As for `C[C@@H]1CN([C@H](C)CO)S(=O)(=O)c2ccc(Br)cc2O[C@H]1CN(C)C(=O)c1cnccn1`, the cytotoxicity call is “inactive”.

In the case of `C[C@H]1CN([C@@H](C)CO)C(=O)Cc2cc(NC(=O)Nc3ccc(C(F)(F)F)cc3)ccc2O[C@@H]1CN(C)Cc1ccccc1`, the cytotoxicity call was “inactive”.

For the molecule `C[C@H](CO)N1C[C@H](C)[C@@H](CN(C)C(=O)Cc2ccccc2)Oc2cc(-c3cncnc3)ccc2S1(=O)=O`, the cytotoxicity call is “inactive”.

Consider `C[C@@H]1CN([C@H](C)CO)C(=O)c2cc(NC(=O)C3CC3)ccc2O[C@H]1CN(C)Cc1ccc(Oc2ccccc2)cc1`, for which the cytotoxicity call is “inactive”.

Turning to `CCNC(=O)C[C@@H]1CC[C@@H]2[C@H](COC[C@H](O)CN2S(=O)(=O)c2ccc(Oc3ccccc3)cc2)O1`, the cytotoxicity call is “inactive”.

For `CC(C)NC(=O)Nc1ccc2c(c1)CC(=O)N([C@H](C)CO)C[C@@H](C)[C@H](CN(C)Cc1ccc(-c3ccccc3)cc1)O2`, the cytotoxicity call was “inactive”.

For the molecule `O=C(C[C@@H]1C[C@H]2c3cc(NC(=O)NC4CCCC4)ccc3O[C@H]2[C@H](CO)O1)NCc1ccc(-c2ccccc2)cc1`, the cytotoxicity call is “active”.

In the case of `COc1cc2ccnc(CCCN)c2cc1OC`, the cytotoxicity call was “inactive”.

Consider `COC1=C(OC)C(=O)C(C/C=C(\C)CC/C=C(\C)CC/C=C(\C)CC/C=C(/C)CC/C=C(\C)CC/C=C(\C)CC/C=C(\C)CC/C=C(\C)CC/C=C(\C)CCC=C(C)C)=C(C)C1=O`, for which the cytotoxicity call is “inactive”.

As for `COCCN1C[C@H]2[C@@H](OC)CCN(S(=O)(=O)c3cn(C)cn3)[C@H]2C1`, the cytotoxicity call is “inactive”.

In the case of `C[C@@H]1CN([C@H](C)CO)S(=O)(=O)c2ccc(C#Cc3cccnc3)cc2O[C@H]1CN(C)C(=O)CN(C)C`, the cytotoxicity call is “inactive”.

On to `COc1ccc(NC(=O)Nc2ccc3c(c2)C(=O)N([C@@H](C)CO)C[C@H](C)[C@H](CN(C)Cc2ccc(C(=O)O)cc2)OCCCC[C@H](C)O3)cc1`, for which the cytotoxicity call was “inactive”.

Turning to `Cn1c(=O)c2c(nc(N(CCO)CCO)n2Cc2ccc(F)cc2)n(C)c1=O`, the cytotoxicity call is “inactive”.

As to `C[C@H](CO)N1C[C@H](C)[C@@H](CN(C)C(=O)Nc2cccc3ccccc23)Oc2c(NC(=O)c3nc4ccccc4s3)cccc2C1=O`, the cytotoxicity call is “active”.

Regarding `Cc1ccc(S(=O)(=O)N[C@@H]2CC[C@H](CCNC(=O)CN3CCOCC3)O[C@H]2CO)cc1`, the cytotoxicity call was “inactive”.

For `C[C@@H]1CN([C@H](C)CO)C(=O)c2cc(-c3cccnc3)cnc2O[C@@H]1CN(C)Cc1ccc(-c2ccccc2)cc1`, the cytotoxicity call was “inactive”.

Take `COc1ccc(NC(=O)N(C)C[C@H]2Oc3c(NS(=O)(=O)c4cn(C)cn4)cccc3C(=O)N([C@H](C)CO)C[C@@H]2C)cc1`: the cytotoxicity call was “inactive”.

Regarding `COc1ccc(NC(=O)Nc2ccc3c(c2)C(=O)N([C@H](C)CO)C[C@H](C)[C@H](CN(C)C(=O)CCC(F)(F)F)OCCCC[C@H](C)O3)cc1`, the cytotoxicity call is “inactive”.

In the case of `Cc1noc(C)c1NC(=O)Nc1ccc2c(c1)C(=O)N([C@H](C)CO)C[C@H](C)[C@H](CN(C)S(C)(=O)=O)O2`, the cytotoxicity call was “inactive”.

Turning to `CCCc1nc(C)c2c(=O)[nH]c(-c3cc(S(=O)(=O)N4CCN(CC)CC4)ccc3OCC)nn12.Cl`, the cytotoxicity call is “inactive”.

Turning to `O=C(C[C@@H]1C=C[C@@H](NC(=O)c2ccncc2)[C@@H](CO)O1)NCc1ccncn1`, the cytotoxicity call was “inactive”.

On to `COc1ccc(NC(=O)Nc2ccc3c(c2)C(=O)N([C@@H](C)CO)C[C@H](C)[C@@H](CN(C)C(=O)C2CCCCC2)OCCCC[C@@H](C)O3)cc1`, for which the cytotoxicity call was “inactive”.

Consider `C[C@@H]1CN([C@H](C)CO)C(=O)Cc2cc(NS(=O)(=O)c3ccc(F)cc3)ccc2O[C@H]1CN(C)C(=O)Nc1cccc2ccccc12`, for which the cytotoxicity call was “inactive”.

In the case of `COc1ccc(S(=O)(=O)Nc2cccc3c2O[C@H](CN(C)S(C)(=O)=O)[C@H](C)CN([C@H](C)CO)C3=O)cc1`, the cytotoxicity call was “inactive”.

On to `O=C(Nc1ccccc1)c1ccccc1O`, for which the cytotoxicity call is “active”.

For `COc1ccc(NC(=O)Nc2ccc3c(c2)C(=O)N([C@@H](C)CO)C[C@H](C)[C@H](CN(C)Cc2ccc4c(c2)OCO4)OCCCC[C@@H](C)O3)cc1`, the cytotoxicity call was “inactive”.

Take `S=C1SCN(Cc2ccccc2)CN1Cc1ccccc1`: the cytotoxicity call was “active”.

In the case of `COc1ccc(NC(=O)Nc2ccc3c(c2)C(=O)N([C@H](C)CO)C[C@@H](C)[C@H](CN(C)Cc2ccc(C(F)(F)F)cc2)OCCCC[C@@H](C)O3)cc1`, the cytotoxicity call is “active”.

Take `COc1ccc(CN(C)C[C@@H]2OCCCC[C@H](C)Oc3ccc(NC(=O)CCC(F)(F)F)cc3C(=O)N([C@H](C)CO)C[C@@H]2C)cc1`: the cytotoxicity call is “inactive”.

As for `C[C@H]1CN([C@@H](C)CO)C(=O)c2ccccc2-c2ccccc2CO[C@@H]1CN(C)C(=O)Nc1ccc(-c2ccccc2)cc1`, the cytotoxicity call was “inactive”.

With `COc1ccc2c3c(n(c2c1)C)[C@H](CO)N(C[C@]13CN(Cc2ccncc2)C1)C(=O)CN1CCOCC1`, the cytotoxicity call is “inactive”.

Regarding `C[C@H]1CCCCO[C@H](CN(C)C(=O)Nc2ccc(C(F)(F)F)cc2)[C@@H](C)CN([C@@H](C)CO)C(=O)c2cc(NC(=O)Nc3ccccc3)ccc2O1`, the cytotoxicity call is “inactive”.

In the case of `Cc1noc(C)c1S(=O)(=O)Nc1ccc2c(c1)C(=O)N([C@H](C)CO)C[C@H](C)[C@@H](CN(C)S(=O)(=O)c1c(C)noc1C)O2`, the cytotoxicity call is “inactive”.

Consider `O=C(Nc1cccc2cccnc12)[C@@H]1[C@H](c2ccc3ccccc3c2)CC(=O)N1C(=O)OCc1ccccc1`, for which the cytotoxicity call is “inactive”.

In the case of `C[C@@H]1CCCCO[C@@H](CN(C)S(=O)(=O)c2cn(C)cn2)[C@@H](C)CN([C@H](C)CO)C(=O)c2cc(N(C)C)ccc2O1`, the cytotoxicity call is “inactive”.

Consider `C[C@@H]1CN([C@H](C)CO)C(=O)c2cccc(NS(=O)(=O)c3ccc(F)cc3)c2O[C@H]1CN(C)C(=O)Nc1ccc(C(F)(F)F)cc1`, for which the cytotoxicity call was “inactive”.

On to `CO[C@@H]1CN(C)C(=O)c2ccc(NC(=O)Nc3cccc(F)c3)cc2OC[C@@H](C)N(C(=O)Nc2cccc(F)c2)C[C@H]1C`, for which the cytotoxicity call is “inactive”.

In the case of `Cc1ccc(S(=O)(=O)Nc2ccc3c(c2)C(=O)N([C@H](C)CO)C[C@@H](C)[C@H](CN(C)S(=O)(=O)c2ccc(C)cc2)OCCCC[C@@H](C)O3)cc1`, the cytotoxicity call was “inactive”.

On to `COc1ccc(NC(=O)Nc2ccc3c(c2)C(=O)N([C@H](C)CO)C[C@H](C)[C@H](CN(C)C(=O)Nc2ccc4c(c2)OCO4)OCCCC[C@@H](C)O3)cc1`, for which the cytotoxicity call is “inactive”.

Source of the values: the antibiotic and cytotoxicity screens of Wong et al. (2023).
